The entries come from a sample that favours hits as a whole.
HePTP inh: inhibitors of human HePTP phosphatase, primary screen, biochemical, absorbance, leukemia target | recombinant HePTP phosphatase activity, OD absorbance | hit rate 0.64% among 110,000 | Tyrosine-protein phosphatase non-receptor type 7 (Homo sapiens), P35236 | inhibition, % at 20 µM; in the data active = inhibition above about 50%;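 also: plate controls were vehicle for no effect and reference inhibitor for full effect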
PLAP activator: PLAP enzyme activators, biochemical, luminescence, HTS. Alkaline phosphatase, placental type (Homo sapiens), P05187. hit rate 1.2% among 96,000. activation fold at 20 µM. purified PLAP enzyme, luminescent substrate read-out; stronger effect = higher value. AID 696, 2007; in the data active = activation fold above about 2
Candida biofilm: clotrimazole potentiators killing Candida biofilms, primary screen, with clotrimazole, Alamar Blue; C. albicans biofilm + clotrimazole; inhibition, % at 6 µM; hit rate 0.14% among 85,000; AID 834, 2007;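 active = inhibition above 20%; inactive = inhibition below 20%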;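 also: preformed 24 hr biofilms exposed to compound for 48 hr; 0% = biofilm without compound and 100% = blank killed by clotrimazole plus chlorhexidine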
hDAT+cocaine: changed hDAT dopamine uptake under cocaine IC80, either direction, primary screen, cocaine antagonist project, cell-based, LLC-PK1 hDAT, [14C]-dopamine uptake, MLSMR; LLC-PK1 hDAT cells, [14C]-dopamine uptake with cocaine IC80; actives deviate in either direction; B-score at 10 µM; hit rate 1.3% among 110,000; AID 449768, 2010;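 active = Z score or B-score, a plate-position-corrected score, falls beyond the plate's 99.7% confidence bounds, in either direction; inactive = both scores lie inside the 99.7% bounds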;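 also: scored against the spread of the other compound wells on the same plate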
D1 mod: D1 CRE-luciferase signal change, two-sided – cell-based, HEK293 D1, dopamine EC30, D1 allosteric modulator project, primary screen; B-score at 10 µM; D(1A) dopamine receptor (Homo sapiens), P21728; dopamine EC30 potentiation; actives deviate in either direction; hit rate 5.9% among 58,000;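 active = luminescence count or its row- and column-corrected plate score outside the 99.7% band of the plate's sample wells, on either side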
Target sequence (P21728 whole entry, looked up): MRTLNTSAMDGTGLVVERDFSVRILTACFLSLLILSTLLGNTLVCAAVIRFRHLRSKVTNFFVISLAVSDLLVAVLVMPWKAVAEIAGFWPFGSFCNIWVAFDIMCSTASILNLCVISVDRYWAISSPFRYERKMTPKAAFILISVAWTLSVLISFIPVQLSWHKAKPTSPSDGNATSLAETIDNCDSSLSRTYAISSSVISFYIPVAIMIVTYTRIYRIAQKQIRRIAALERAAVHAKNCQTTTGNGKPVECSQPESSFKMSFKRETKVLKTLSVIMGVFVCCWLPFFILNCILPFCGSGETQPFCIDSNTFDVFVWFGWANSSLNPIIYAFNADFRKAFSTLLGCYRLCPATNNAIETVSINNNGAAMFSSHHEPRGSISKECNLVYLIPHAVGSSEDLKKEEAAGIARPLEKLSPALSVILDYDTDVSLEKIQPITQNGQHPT
TNAP act DEA: human TNAP enzyme activators, primary screen, biochemical, luminescent, intermediate phosphate acceptor level | activation factor at 20 µM | Alkaline phosphatase, tissue-nonspecific isozyme (Homo sapiens), P05186 | purified TNAP, CDP-star luminescence, 100 mM DEA, 30 min; stronger effect = higher value; scale: 0 levamisole-inhibited, 1 vehicle-only enzyme | 64,000 tested, under 10 active | AID 813, 2007;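 active = activation factor of at least 2 at 20 µM, relative to controls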
Starred values were filed as active, the others as inactive.

For CN(C(=O)c1ccc2c(=O)n3c(nc2c1)CCCCC3)c1ccccc1 the results were HePTP inh 8, Candida biofilm 6, hDAT+cocaine -0.56, D1 mod -0.69 and TNAP act DEA 0.9.
For COC(=O)c1ccc(CSc2nc3ccc(Cl)cc3[nH]2)o1 the results were PLAP activator 1.7, Candida biofilm 6 and hDAT+cocaine -0.019.
`O=C(NCCO)c1ccccc1O` gave PLAP activator 0.9, Candida biofilm 8 and hDAT+cocaine -9.9*.
Screening O=C(O)CN1C(=O)S/C(=C\c2ccccc2O)C1=O returned HePTP inh 8.
`O=C(Nc1ccc(Cl)cc1)Nc1cccnc1` gave PLAP activator 1.1, Candida biofilm 5 and hDAT+cocaine -2.3*.
For Cn1c(NC(=O)c2cccnc2)nc2ccccc21 the results were HePTP inh 7, PLAP activator 2*, Candida biofilm 3, hDAT+cocaine 0.59, D1 mod -0.96 and TNAP act DEA 1.
For CC(C)(C)C(=O)Nc1ccc(-c2cn3ccsc3n2)cc1 the results were HePTP inh 6, PLAP activator 0.9, Candida biofilm 3, D1 mod -5.4* and TNAP act DEA 0.9.
`CCOC(=O)COC(=O)c1ccc(O)cc1` gave HePTP inh 3, PLAP activator 0.9, Candida biofilm 5, hDAT+cocaine -1.7, D1 mod 0.002 and TNAP act DEA 1.
Screening CC(NC(=O)CN1CCC(C(N)=O)CC1)c1ccccc1 (stereo not drawn) returned HePTP inh -4, PLAP activator 1, Candida biofilm 9, hDAT+cocaine -8.1*, D1 mod -0.003 and TNAP act DEA 1.
CN(Cc1ccccc1)c1nc2c(c(=O)[nH]c(=O)n2C)n1C was read as Candida biofilm 1, hDAT+cocaine 0.3 and D1 mod -0.12.
For O=C(NCc1ccccn1)c1cc([N+](=O)[O-])cc([N+](=O)[O-])c1 the results were HePTP inh -7.
`O=C(/C=C/c1ccc(Cl)cc1)NCC1CCCO1` (stereo not drawn) gave HePTP inh 7.
For CCOc1cc(N2CCOCC2)c(OCC)cc1NC(=O)CC12CC3CC(CC(C3)C1)C2 the results were PLAP activator 1.7 and hDAT+cocaine 2.7*.
`O=C(NC1CCCCCCC1)c1ccc2c(c1)OCO2` gave HePTP inh -4, PLAP activator 0.9, Candida biofilm 8, hDAT+cocaine 0.19, D1 mod -3.5* and TNAP act DEA 1.
COc1cc(CCC(=O)N2CCN(c3ccc(N4CCOCC4)nn3)CC2)cc(OC)c1OC was read as HePTP inh -9, PLAP activator 1.5, Candida biofilm 15, D1 mod -0.54 and TNAP act DEA 1.
Screening CC(=O)c1cccc(NC(=O)c2cnn3ccccc23)c1 returned HePTP inh -8, PLAP activator 0.8, Candida biofilm 8, hDAT+cocaine 0.97, D1 mod -2.6* and TNAP act DEA 1.
Screening O=[N+]([O-])c1cc2c(c(CSc3nnc(Nc4ccccc4)s3)c1)OCOC2 returned PLAP activator 1.1 and hDAT+cocaine -0.37.
Cc1cc(C(=O)CSc2nnc(-c3cccc(F)c3)n2N)c(C)n1Cc1ccc2c(c1)OCO2 was read as HePTP inh 2, PLAP activator 1.2, hDAT+cocaine -0.4, D1 mod -7.8* and TNAP act DEA 0.9.
`CN1C(=O)/C(=C\c2ccc(OS(=O)(=O)c3ccccc3[N+](=O)[O-])cc2)SC1=S` gave HePTP inh 2.
COc1ccc(-c2csc(NC(CO)c3nc4ccccc4n3CCCO)n2)cc1 (stereo not drawn) was read as hDAT+cocaine 3.1*.
For CCN(CC)c1ccc(C(=O)N2CCN(c3cccc(Cl)c3)CC2)cc1 the results were HePTP inh -2.
CCn1c(SCC(=O)N2CCN(c3ccccc3F)CC2)nnc1-c1ccoc1C was read as HePTP inh -4, PLAP activator 1.7, Candida biofilm 8, hDAT+cocaine 2.7*, D1 mod -0.49 and TNAP act DEA 1.
Screening CC(=O)C(Sc1ccccc1)C(=O)c1ccccc1 (stereo not drawn) returned HePTP inh 0.
COc1ccc(-c2cc(-c3ccccc3)nc(N3CCCC3)n2)cc1OC was read as HePTP inh -1, PLAP activator 1.7, Candida biofilm 4, hDAT+cocaine 0.032, D1 mod -8.7* and TNAP act DEA 0.9.
Screening Cc1ccc2c(c1)-c1c(ssc1=S)C(C)(C)N2C(=O)C(C)N1C(=O)c2ccccc2C1=O (stereo not drawn) returned HePTP inh 5.
O=C(OCc1cc(=O)n2c(n1)sc1ccccc12)c1ccc2c(=O)n3c(nc2c1)CCC3 was read as HePTP inh 38, PLAP activator 1.4, Candida biofilm 7, hDAT+cocaine -0.42, D1 mod 4.2* and TNAP act DEA 1.
For COc1cccc(N2CC(C(=O)Nc3ccc(C(=O)OC(C)C)cc3)CC2=O)c1 (stereo not drawn) the results were HePTP inh 9, PLAP activator 1.1, Candida biofilm 2, hDAT+cocaine 3.2*, D1 mod 0.57 and TNAP act DEA 0.9.
For Cc1c(N2C(=O)/C(=C/c3ccccc3)SC2=S)c(=O)n(-c2ccccc2)n1C the results were PLAP activator 1.6 and hDAT+cocaine 2.6*.
For O=C(Nc1nc2ccc3ccccc3c2s1)c1ccc(C(=O)c2ccccc2)cc1 the results were HePTP inh 104*.
Clc1ccc(-n2ncc3c(N4CCCCCC4)ncnc32)cc1 was read as HePTP inh 5, PLAP activator 1.1, Candida biofilm -2, hDAT+cocaine -0.046, D1 mod -8.6* and TNAP act DEA 0.9.
Cc1c(C)c(C)c(C=C2C(=O)c3ccccc3C2=O)c(C)c1C was read as HePTP inh 10.
CC(C)Sc1nc(N2CCOCC2)c2c(c1C#N)CC(C)(C)SC2 was read as HePTP inh 7, PLAP activator 0.9, Candida biofilm 3, hDAT+cocaine -0.51, D1 mod 2.1 and TNAP act DEA 0.9.
Screening C/C(=N\Nc1cc(-n2cc(C)cn2)ncn1)c1c(F)c(F)c(F)c(F)c1F returned HePTP inh 7.
Screening CC(=O)N(C1=C(Cl)C(=O)c2ccccc2C1=O)c1ccc(Cl)cc1 returned HePTP inh 9.
Screening O=C(Nc1ccc(-c2nc3ccccc3[nH]2)cc1)C1CCCO1 (stereo not drawn) returned HePTP inh 3, PLAP activator 1.1, Candida biofilm -2, hDAT+cocaine 0.059, D1 mod -5* and TNAP act DEA 0.9.

Compound activity as filed in PubChem.
